According to the supplement of paper PMC11732987, “Enantioselective OTUD7B fragment discovery through chemoproteomics screening and high-throughput optimisation” (Communications Chemistry, 2025):

Experiments:
Test in all cases: log2 ratio of Biotin-Ahx-Ub-VS probe labelling (fragment/DMSO); higher = less target engagement (more negative = stronger competition), active = hit call of the paper (q ≤ 0.05, log2 ratio ≤ -1)
Settings in all cases: compound concentration: 200 uM; treatment time: 3 h
USP42 = target: T1, USP42 (UniProt Q9H9J4)
T1 sequence (whole entry): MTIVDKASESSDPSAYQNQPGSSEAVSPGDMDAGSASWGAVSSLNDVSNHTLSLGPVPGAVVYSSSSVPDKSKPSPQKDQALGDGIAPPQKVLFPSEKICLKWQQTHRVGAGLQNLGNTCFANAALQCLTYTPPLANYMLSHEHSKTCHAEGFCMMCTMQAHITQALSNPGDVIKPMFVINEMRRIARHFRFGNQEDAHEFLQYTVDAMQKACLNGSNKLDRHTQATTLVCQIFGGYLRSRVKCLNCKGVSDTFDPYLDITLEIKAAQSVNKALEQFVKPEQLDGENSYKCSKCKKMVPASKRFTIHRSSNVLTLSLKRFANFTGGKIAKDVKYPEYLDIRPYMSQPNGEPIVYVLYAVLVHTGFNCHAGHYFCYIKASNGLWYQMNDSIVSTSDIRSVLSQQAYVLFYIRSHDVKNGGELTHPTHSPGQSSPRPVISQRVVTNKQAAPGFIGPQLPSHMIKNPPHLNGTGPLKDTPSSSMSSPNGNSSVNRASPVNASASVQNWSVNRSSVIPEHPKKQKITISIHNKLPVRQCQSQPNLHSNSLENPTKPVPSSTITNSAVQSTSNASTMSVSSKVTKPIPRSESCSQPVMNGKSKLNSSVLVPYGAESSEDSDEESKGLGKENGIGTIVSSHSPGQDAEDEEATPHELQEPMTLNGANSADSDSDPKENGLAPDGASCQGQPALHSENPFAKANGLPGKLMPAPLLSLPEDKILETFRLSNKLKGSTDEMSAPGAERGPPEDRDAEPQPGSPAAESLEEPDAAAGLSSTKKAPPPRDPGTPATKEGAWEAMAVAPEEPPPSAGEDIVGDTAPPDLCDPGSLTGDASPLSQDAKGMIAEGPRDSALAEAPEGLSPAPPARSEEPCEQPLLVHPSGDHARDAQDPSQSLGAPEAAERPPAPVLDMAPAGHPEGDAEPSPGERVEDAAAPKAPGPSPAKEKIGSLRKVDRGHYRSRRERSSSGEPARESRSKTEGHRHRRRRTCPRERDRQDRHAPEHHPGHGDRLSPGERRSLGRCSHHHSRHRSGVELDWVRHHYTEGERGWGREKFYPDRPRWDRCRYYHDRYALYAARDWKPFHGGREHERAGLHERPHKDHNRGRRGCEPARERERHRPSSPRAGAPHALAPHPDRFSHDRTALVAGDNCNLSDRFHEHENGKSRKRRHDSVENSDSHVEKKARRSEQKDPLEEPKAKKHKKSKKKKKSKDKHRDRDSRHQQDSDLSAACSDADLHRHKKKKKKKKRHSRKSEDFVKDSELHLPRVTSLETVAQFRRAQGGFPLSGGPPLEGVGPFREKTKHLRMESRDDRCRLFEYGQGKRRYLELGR
Method in brief: (§1)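 The table lists average log2 ratios of fragment over vehicle, from an unpaired t-test on global-median-normalised Spectronaut label-free quantities. Proteins with ≥2 unique peptides were used. Samples were HEK293T lysate (495 µg) treated in triplicate with fragment at 200 µM or vehicle for 3 h, then with Biotin-Ahx-Ub-VS (0.5 µM final) for 1 h, with labelled DUBs NeutrAvidin-enriched and run by diaPASEF LC-MS/MS.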

USP46 = USP46 (UniProt P62068)
USP46, sequence (P62068 whole entry): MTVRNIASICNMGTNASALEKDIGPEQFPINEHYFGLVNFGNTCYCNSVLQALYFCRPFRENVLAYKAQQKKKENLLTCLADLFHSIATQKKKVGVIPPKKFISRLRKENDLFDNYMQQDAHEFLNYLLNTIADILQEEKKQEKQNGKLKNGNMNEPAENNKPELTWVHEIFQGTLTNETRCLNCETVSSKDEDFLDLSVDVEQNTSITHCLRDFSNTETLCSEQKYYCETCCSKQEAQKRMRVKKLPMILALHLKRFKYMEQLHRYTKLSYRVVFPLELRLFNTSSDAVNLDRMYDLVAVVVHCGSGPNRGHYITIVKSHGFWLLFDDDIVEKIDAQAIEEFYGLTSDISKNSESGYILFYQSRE
Method in brief: as §1

USP47 = target: T2, USP47 (UniProt Q96K76)
T2 sequence (whole entry): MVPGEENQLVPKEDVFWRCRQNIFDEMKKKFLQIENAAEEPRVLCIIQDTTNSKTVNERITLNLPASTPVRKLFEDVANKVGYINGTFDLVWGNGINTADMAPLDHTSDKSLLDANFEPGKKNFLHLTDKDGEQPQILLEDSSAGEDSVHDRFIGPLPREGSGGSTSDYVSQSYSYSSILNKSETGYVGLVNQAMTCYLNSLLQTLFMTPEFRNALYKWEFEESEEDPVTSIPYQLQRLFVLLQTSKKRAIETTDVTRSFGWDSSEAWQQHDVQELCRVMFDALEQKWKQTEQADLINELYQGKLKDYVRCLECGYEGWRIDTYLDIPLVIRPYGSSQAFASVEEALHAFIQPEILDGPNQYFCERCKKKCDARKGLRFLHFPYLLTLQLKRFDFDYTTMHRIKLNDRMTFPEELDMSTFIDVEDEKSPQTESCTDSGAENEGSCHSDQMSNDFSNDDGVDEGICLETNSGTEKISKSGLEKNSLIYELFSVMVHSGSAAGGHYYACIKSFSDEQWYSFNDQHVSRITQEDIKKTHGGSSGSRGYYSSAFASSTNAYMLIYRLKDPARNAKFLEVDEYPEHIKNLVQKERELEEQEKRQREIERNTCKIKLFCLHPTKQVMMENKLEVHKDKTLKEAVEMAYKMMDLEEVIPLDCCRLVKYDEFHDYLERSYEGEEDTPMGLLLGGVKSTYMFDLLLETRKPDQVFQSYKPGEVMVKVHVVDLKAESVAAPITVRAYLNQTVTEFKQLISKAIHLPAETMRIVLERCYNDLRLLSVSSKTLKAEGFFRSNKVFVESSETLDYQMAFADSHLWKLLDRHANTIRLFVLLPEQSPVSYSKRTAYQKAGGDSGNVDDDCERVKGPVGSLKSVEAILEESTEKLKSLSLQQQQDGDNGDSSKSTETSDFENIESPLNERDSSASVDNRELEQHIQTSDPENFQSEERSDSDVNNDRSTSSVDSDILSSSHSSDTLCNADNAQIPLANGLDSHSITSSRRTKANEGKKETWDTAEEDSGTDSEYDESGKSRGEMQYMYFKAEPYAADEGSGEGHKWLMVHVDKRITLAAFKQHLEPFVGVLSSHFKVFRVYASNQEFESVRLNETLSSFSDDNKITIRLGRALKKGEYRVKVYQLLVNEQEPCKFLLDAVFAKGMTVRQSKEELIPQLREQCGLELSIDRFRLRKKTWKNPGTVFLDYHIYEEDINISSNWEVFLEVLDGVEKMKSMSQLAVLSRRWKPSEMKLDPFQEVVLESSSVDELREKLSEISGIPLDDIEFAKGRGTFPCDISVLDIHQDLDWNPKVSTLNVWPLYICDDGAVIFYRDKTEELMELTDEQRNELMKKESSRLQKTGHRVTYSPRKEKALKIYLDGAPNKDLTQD
Method in brief: as §1

USP48 = target: T3, USP48 (UniProt Q86UV5)
T3 sequence (whole entry): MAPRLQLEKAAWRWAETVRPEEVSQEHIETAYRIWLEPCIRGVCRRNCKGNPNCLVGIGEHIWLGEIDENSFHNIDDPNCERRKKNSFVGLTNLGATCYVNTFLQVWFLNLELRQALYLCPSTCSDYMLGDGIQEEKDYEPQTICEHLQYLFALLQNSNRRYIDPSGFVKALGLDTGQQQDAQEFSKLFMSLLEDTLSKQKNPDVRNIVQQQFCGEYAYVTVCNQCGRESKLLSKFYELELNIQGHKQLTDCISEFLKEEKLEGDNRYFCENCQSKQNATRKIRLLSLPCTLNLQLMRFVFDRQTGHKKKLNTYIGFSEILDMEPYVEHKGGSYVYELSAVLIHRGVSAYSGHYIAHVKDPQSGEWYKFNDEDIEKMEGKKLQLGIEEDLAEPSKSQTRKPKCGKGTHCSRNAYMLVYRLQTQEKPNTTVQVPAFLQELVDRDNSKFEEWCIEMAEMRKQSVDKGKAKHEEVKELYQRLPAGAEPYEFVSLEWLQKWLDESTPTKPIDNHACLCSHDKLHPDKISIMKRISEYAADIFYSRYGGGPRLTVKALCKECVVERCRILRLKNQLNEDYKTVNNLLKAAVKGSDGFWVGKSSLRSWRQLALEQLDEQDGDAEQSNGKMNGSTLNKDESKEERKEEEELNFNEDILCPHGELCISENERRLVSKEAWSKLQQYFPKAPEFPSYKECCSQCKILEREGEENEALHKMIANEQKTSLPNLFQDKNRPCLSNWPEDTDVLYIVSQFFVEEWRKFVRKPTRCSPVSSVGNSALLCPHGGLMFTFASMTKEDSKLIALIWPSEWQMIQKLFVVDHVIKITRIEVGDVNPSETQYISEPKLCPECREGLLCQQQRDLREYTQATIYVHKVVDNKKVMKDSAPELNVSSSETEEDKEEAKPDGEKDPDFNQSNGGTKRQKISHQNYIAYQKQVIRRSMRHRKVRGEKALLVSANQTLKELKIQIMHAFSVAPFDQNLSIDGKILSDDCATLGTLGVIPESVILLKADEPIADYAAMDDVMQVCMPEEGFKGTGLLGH
Method in brief: as §1

USP5 = target: T4, USP5 (UniProt P45974)
T4 sequence (whole entry): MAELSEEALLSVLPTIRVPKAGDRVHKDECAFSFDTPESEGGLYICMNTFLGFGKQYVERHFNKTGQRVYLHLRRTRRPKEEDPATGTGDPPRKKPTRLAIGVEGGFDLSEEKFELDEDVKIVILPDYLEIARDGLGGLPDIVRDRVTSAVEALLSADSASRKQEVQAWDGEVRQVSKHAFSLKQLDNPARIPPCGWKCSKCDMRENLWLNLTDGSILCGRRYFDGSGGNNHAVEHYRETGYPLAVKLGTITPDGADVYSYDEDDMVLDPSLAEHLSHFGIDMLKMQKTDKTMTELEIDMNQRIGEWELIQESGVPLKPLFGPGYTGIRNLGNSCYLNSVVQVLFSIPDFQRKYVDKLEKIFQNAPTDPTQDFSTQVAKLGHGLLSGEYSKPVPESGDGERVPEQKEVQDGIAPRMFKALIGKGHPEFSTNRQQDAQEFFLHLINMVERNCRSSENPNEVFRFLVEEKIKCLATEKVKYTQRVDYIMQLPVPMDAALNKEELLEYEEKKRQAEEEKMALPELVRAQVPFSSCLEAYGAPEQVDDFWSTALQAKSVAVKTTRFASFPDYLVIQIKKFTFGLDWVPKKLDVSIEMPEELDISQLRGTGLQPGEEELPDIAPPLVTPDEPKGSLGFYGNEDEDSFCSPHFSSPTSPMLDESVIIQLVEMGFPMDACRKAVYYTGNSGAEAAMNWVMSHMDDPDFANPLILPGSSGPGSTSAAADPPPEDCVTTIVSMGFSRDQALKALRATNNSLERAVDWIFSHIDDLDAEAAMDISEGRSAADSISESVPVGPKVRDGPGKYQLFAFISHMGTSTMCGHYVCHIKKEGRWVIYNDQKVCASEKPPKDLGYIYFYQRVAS
Method in brief: as §1

USP54 = USP54 (UniProt Q70EL1)
USP54, sequence (Q70EL1 whole entry): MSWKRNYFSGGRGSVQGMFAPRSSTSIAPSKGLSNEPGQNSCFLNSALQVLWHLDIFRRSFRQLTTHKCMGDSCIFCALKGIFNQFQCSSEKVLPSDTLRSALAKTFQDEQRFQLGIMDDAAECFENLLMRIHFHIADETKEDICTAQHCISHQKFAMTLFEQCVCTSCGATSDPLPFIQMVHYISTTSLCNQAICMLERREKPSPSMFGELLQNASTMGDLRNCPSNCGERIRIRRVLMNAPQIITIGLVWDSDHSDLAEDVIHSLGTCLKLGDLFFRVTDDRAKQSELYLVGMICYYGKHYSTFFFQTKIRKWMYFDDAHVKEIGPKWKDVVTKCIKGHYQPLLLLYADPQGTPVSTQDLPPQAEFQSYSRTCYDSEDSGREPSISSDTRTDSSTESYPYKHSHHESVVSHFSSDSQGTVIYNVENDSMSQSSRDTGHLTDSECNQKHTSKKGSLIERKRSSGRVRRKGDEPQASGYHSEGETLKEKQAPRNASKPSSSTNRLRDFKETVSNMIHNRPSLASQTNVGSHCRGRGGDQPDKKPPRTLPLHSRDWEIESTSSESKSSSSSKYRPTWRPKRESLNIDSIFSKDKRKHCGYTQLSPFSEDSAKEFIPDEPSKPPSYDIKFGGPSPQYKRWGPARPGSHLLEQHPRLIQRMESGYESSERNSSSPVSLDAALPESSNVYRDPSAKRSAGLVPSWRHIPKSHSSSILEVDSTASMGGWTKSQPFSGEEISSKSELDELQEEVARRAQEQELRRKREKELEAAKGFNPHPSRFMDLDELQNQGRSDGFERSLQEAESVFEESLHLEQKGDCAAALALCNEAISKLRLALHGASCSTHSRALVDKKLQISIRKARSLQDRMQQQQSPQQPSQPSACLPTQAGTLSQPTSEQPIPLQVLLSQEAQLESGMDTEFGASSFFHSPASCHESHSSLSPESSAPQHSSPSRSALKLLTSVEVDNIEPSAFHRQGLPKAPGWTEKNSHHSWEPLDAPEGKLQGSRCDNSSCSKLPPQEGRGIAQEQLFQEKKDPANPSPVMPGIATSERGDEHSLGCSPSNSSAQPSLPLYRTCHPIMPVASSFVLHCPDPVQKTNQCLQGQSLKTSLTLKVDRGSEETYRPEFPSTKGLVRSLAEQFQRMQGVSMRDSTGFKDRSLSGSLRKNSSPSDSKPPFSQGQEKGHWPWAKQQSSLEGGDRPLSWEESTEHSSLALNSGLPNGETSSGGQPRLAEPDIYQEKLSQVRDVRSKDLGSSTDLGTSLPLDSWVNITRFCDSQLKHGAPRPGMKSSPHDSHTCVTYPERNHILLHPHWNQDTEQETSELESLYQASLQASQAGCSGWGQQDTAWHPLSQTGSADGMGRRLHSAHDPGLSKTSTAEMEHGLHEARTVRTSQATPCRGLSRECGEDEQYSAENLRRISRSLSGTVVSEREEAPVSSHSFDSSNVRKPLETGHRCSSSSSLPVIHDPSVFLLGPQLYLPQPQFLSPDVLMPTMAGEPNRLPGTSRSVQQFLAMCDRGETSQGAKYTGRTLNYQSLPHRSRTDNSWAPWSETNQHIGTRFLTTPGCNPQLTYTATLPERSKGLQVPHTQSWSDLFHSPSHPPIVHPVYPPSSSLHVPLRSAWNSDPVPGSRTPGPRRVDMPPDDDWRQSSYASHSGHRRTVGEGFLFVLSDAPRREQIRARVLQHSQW
Method in brief: as §1

USP7 = USP7 (UniProt Q93009)
USP7, sequence (Q93009 whole entry, looked up): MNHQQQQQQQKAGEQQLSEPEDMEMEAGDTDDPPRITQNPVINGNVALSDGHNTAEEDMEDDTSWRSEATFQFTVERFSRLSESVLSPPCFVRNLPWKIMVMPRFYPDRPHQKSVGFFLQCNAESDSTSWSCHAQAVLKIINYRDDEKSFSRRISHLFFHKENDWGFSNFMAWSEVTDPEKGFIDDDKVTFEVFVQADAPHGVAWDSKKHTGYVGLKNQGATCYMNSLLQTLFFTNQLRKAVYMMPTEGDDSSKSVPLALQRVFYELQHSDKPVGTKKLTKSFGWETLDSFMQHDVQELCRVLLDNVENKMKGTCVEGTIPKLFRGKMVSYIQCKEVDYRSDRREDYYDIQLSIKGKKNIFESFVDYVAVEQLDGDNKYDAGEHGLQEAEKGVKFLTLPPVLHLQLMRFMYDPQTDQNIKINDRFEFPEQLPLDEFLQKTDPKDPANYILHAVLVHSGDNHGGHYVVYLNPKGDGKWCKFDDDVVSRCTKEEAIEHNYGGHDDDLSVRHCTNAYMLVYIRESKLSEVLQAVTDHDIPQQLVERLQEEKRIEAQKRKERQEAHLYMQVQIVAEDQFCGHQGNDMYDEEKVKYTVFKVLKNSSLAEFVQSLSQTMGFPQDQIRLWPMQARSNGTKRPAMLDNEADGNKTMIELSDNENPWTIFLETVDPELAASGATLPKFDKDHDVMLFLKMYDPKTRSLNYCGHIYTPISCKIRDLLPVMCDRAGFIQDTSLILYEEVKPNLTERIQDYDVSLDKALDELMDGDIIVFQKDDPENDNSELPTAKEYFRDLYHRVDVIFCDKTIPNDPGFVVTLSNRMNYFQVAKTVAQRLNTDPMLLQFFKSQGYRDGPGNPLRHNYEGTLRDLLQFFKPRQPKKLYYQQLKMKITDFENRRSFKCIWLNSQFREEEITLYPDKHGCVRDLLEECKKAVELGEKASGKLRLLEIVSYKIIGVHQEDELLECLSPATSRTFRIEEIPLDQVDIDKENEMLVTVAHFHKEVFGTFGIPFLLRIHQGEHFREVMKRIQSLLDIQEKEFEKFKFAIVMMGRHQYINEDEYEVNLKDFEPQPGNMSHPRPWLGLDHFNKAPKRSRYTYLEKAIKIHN
Method in brief: as §1

USP8 = target: T5, USP8 (UniProt P40818)
T5 sequence (whole entry): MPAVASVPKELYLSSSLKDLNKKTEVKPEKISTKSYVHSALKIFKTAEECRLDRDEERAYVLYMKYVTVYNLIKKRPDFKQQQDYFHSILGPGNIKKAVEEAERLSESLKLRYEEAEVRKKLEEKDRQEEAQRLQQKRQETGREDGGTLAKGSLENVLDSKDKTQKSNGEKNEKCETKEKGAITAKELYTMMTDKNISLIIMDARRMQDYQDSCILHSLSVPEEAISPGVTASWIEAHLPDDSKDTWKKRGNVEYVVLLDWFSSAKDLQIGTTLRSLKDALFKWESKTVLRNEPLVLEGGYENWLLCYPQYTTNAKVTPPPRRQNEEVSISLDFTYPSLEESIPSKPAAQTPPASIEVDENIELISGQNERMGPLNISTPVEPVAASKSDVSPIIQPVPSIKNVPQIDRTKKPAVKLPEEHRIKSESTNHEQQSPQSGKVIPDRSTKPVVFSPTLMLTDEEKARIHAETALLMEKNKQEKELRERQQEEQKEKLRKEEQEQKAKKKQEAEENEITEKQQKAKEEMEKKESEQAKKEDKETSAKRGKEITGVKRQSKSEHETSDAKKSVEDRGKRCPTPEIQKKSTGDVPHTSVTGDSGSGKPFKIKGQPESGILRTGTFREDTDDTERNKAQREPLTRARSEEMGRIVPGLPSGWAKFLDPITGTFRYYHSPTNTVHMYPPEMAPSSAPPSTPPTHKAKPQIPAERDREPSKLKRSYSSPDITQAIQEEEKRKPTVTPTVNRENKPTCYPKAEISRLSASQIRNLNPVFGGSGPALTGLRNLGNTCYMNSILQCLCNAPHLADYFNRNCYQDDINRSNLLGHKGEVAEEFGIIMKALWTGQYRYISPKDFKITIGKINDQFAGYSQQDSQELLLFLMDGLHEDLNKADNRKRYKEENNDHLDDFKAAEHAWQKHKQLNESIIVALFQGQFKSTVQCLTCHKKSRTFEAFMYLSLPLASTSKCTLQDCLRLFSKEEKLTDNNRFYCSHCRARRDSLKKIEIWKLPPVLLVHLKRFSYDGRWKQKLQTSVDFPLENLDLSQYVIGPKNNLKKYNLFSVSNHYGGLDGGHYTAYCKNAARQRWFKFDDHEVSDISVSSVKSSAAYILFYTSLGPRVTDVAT
Method in brief: as §1

USP9X = USP9X (UniProt Q93008)
Method in brief: as §1

UniProt O00487 = target: UniProt O00487
UniProt O00487, sequence (O00487 whole entry): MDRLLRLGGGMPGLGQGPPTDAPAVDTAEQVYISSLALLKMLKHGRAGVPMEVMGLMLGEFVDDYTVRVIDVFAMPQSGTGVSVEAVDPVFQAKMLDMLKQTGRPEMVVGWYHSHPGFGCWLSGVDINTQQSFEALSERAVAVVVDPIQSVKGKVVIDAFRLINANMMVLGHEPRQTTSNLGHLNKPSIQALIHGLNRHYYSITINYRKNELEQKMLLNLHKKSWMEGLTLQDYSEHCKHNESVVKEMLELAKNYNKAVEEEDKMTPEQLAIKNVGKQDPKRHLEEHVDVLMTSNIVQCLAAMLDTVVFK
Method in brief: as §1

Measured: log2 ratio of Biotin-Ahx-Ub-VS probe labelling

Cl.O=C(CCl)N1CCC(Cc2nccs2)C1 (stereo not given)
inactive: USP42 0.34 | USP46 0.105 | USP47 -0.538 | USP48 -0.286 | USP5 0.225 | USP54 0.476 | USP7 -0.334 | USP8 -0.208 | USP9X -0.186 | UniProt O00487 -0.1
